From PubChem BioAssay AID933 (National Center for Advancing Translational Sciences (NCATS), 2007)
Results filed as inconclusive are left out. Unmarked numbers belong to inactive results. The source made the active and inactive calls. Calls follow the shape of the dose curve; as a rule, active = well fitted activation curve with a large enough effect in the signal ratio, with a control signal flat; inconclusive = small, poorly fitted or top-dose-only effect, or a change in a side signal; inactive = flat fitted curve, though single readings scatter; the % refers to the signal ratio.
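For activation in this document: HEK 293 cells stably expressing human TSHR with RO 20-1724 phosphodiesterase inhibitor; % of control where 0% means no effect.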
Potency is read from the fitted curve at half-maximal effect.

The compounds below were run against Thyrotropin receptor (Homo sapiens) (UniProt P16473) (assay: Secondary Concentration-Response Assay for Agonists of the Thyroid Stimulating Hormone Receptor: HTRF Activity Detection). Details: HEK293-TSHR cells, cAMP HTRF ratio, 30 min; series mostly up to 91.7 µM; activation: at the top concentration.
Chain of Thyrotropin receptor (Homo sapiens) (P16473 whole entry, looked up): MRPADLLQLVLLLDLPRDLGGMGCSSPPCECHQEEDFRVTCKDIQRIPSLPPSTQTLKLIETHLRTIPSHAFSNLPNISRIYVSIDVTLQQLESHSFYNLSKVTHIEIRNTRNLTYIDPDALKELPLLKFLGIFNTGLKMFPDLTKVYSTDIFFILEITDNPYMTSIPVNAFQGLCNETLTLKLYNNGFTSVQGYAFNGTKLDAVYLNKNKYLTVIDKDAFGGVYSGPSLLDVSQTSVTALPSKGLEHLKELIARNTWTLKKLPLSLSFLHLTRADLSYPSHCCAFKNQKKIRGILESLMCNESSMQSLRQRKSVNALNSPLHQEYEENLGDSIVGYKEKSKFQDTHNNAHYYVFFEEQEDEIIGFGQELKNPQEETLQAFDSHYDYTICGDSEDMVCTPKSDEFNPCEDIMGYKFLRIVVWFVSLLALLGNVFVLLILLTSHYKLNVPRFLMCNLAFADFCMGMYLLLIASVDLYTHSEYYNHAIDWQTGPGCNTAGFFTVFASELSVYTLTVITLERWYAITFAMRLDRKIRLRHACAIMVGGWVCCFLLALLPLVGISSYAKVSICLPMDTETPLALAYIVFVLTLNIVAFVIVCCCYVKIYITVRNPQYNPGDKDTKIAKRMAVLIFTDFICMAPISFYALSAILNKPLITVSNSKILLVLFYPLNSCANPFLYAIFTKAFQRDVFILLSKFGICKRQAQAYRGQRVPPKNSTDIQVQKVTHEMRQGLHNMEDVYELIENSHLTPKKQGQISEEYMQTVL
Summary of the method: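 Orthogonal confirmation in a separate TSHR-transfected HEK 293 line: cells in medium with 10 % FCS and 100 uM RO 20-1724 got compound for 30 min at room temperature. cAMP was measured by HTRF (d2-cAMP/anti-cAMP antibody), 615/660 nm emission.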
In the case of `COc1ccc(-c2nc3ccccc3c(=O)n2Cc2ccco2)cc1COc1ccc(NC(C)=O)cc1`, the Potency is reported as 17.8 µM (active). With `CCOc1ccc(S(=O)(=O)NCc2ccccc2Cl)cc1C(N)=O` the “activation” value was 1.35%. Compound `Cc1ccc(N(CC(=O)NCc2ccco2)S(=O)(=O)c2ccccc2)cc1` has an activation of 0.48% [at 0.00035 µM]. In the case of `COc1ccc(-c2nc3ccccc3c(=O)n2Cc2ccccc2)cc1COc1ccc(NC(C)=O)cc1`, the Potency is reported as 8.91 µM (active). In the case of `COc1ccc(/C=N/NC(=O)c2ccn[nH]2)cc1COc1ccc(F)cc1`, the “activation” value is reported as 2.29%. With `COc1ccc(C2Nc3ccccc3C(=O)N2CCCN(C)C)cc1COc1ccc(NC(C)=O)cc1` (stereo unspecified) the “activation” value was 2.95%. `COC(=O)CNC(=O)C12CC3(C)CC(C)(CC(C)(C3)C1)C2` gave an activation of 0.274% [at 0.00035 µM]. In the case of `COc1ccc(/C=C2/C(=O)NC(=O)N(Cc3ccco3)C2=O)cc1COc1ccc(NC(C)=O)cc1`, the “activation” value is reported as 1.65%. In the case of `O=C(COC(=O)C12CC3CC(CC(C3)C1)C2)NCC1CCCO1` (stereo unspecified), the “activation” value is reported as 1.2%. For `COc1ccc2c(c1OC)C(=O)N1c3ccccc3C(=O)N(c3ccccc3F)C21` (stereo unspecified), the “activation” value was 2.15%. With `COc1ccc(C2Nc3ccccc3C(=O)N2Cc2ccccc2Cl)cc1COc1ccc(NC(C)=O)cc1` (stereo unspecified) the “activation” value was 10.2%. `CCOC(=O)C1C(=O)Nc2nc(C)nn2C1c1ccccc1` (stereo unspecified) gave an activation of 2.16% [at 0.00035 µM]. In the case of `COc1ccc(C=O)cc1COc1ccc(NC(C)=O)cc1`, the “activation” value is reported as 4.44%. For `COc1ccc(C2Nc3ccccc3C(=O)N2Cc2ccccc2)cc1COc1ccc(NC(=O)c2ccccc2)cc1` (stereo unspecified), the “activation” value was 8.86%. In the case of `CCOc1ccc(N(CC(=O)NCc2cccs2)S(=O)(=O)c2c(C)noc2C)cc1`, the activation is reported as -0.0859% [at 0.00035 µM]. Compound `CCCS(=O)(=O)N1CCN(C(=O)c2ccc(-c3ccccc3)cc2)CC1` has an activation of 0.323% [at 0.00035 µM]. With `CCOC(=O)c1ccccc1OCc1cc(C2Nc3ccccc3C(=O)N2c2cccc3ccccc23)ccc1OC` (stereo unspecified) the “activation” value was 0.946%. With `O=C1C2C3CCCC3=C3CCCC3C2C(=O)N1c1cccc(Cl)c1` (stereo unspecified) the “activation” value was 1.67%. `CCOC(=O)COc1c(OC)cc(Cl)cc1C1Nc2ccccc2C(=O)N1c1ccccc1` (stereo unspecified) was tested, and the “activation” value was 0.286%. `COc1cccc(OCc2cc(C3Nc4ccccc4C(=O)N3c3ccccc3)ccc2OC)c1` (stereo unspecified) was tested, and the “activation” value was 1.73%. In the case of `COC(=O)C1=C(C)NC(=O)NC1c1cn(-c2ccccc2)nc1-c1cccs1` (stereo unspecified), the activation is reported as -0.246% [at 0.00035 µM]. For `COC(=O)c1cc(NC2c3ccccc3C(=O)N2c2cccnc2)cc(C(=O)OC)c1` (stereo unspecified), the activation was -0.103% [at 0.00035 µM]. For `COc1ccc(CN2C(=O)N(c3ccccc3)C(=O)C2c2ccccc2)cc1COc1ccc(NC(C)=O)cc1` (stereo unspecified), the “activation” value was 7.49%. With `COc1ccc(C2Nc3ccccc3C(=O)N2c2ccc(F)cc2)cc1Cn1nnc2ccccc21` (stereo unspecified) the “activation” value was 2.13%. With `COc1ccc(CN(Cc2ccccc2)C(=O)c2ccc(NC(C)=O)cc2)cc1COc1ccc(NC(C)=O)cc1` the “activation” value was 12.9%. `O=C(CN(Cc1ccccc1Cl)C(=O)Cn1nnc(-c2cccs2)n1)NCC1CCCO1` (stereo unspecified) showed an activation of 0.671% [at 0.00035 µM]. In the case of `COc1ccc(N2C(=O)c3ccccc3NC2c2ccc(OC)c(Cn3nnc4ccccc43)c2)cc1` (stereo unspecified), the “activation” value is reported as 2.15%. For `COc1ccc(C(=O)N(Cc2ccccc2)Cc2ccco2)c(O)c1`, the Potency was 15.8 µM (active). `COC(=O)COc1ccc(Cl)cc1C1Nc2ccccc2C(=O)N1c1ccc(OC)cc1` (stereo unspecified) was tested, and the “activation” value was 3.2%. `COc1ccc(C2Nc3ccccc3C(=O)N2Cc2ccccc2)cc1COc1ccc(Cl)cc1` (stereo unspecified) was tested, and the “activation” value was 15.5%. In the case of `O=C1c2ccccc2NC(c2ccc(F)cc2)N1Cc1ccco1` (stereo unspecified), the “activation” value is reported as 1.15%. For `O=C1c2ccccc2NC(c2ccc3c(c2)OCCO3)N1c1ccc2c(c1)OCCO2` (stereo unspecified), the “activation” value was 2.01%. In the case of `CCN(CC)CCN1C(=O)c2ccccc2NC1c1ccc(N(C)C)cc1` (stereo unspecified), the “activation” value is reported as 1.45%. Compound `Cc1occc1-c1nnc(SCC(=O)Nc2ccccc2)n1C(C)c1ccccc1` (stereo unspecified) has an activation of 0.0209% [at 0.00035 µM]. `COc1ccc(C2Nc3ccc(NC(C)=O)cc3C(=O)N2Cc2ccccc2)cc1COc1ccc(NC(C)=O)cc1` (stereo unspecified) was tested, and the Potency was 15.8 µM (active). `COc1ccc(C2Nc3ccccc3C(=O)N2Cc2ccccc2C)cc1COc1ccc(NC(C)=O)cc1` (stereo unspecified) was tested, and the “activation” value was 14.3%.
